Results: ChEMBL document CHEMBL3988442, “University of Dundee, Small-Polar-MMV Screening Library” (2021)
The whole screen tested about 66,000 compounds, of which about 960 (1.5%) showed an effect of 50% or more. For the sample, strong results were picked, then their nearest neighbours and some compounds at random.

Tested on: Trypanosoma brucei
Test: Trypanosoma brucei 72 hour study
Type: functional, organism-based
Set-up: scale not given: in the data most compounds retested in dose-response had high values

Row | SMILES | Percent Effect (30 µM, 30.03 µM) | Percent Effect (30.3 µM, […])
1 | Cl.Fc1cccc(F)c1Cn1c(C2CCCNC2)cc2cccnc21 (stereo not drawn) |  | 11.23%
2 | Cc1cc(C)c(CNC(=O)NCc2ccc(F)cc2)c(=O)[nH]1 |  | -10.32%
3 | C1CCC(CNC2CCCN(Cc3noc(C4CC4)n3)C2)CC1 (stereo not drawn) |  | 78.83%
4 | COc1cc(C2Nc3cc(Cl)ccc3C3=NCCN32)ccc1O (stereo not drawn) |  | 69.32%
5 | O=C(NCCC1COc2ccccc2O1)c1ccc(N2CC(O)C2)nc1 (stereo not drawn) | 57.01% | 
6 | CC(=O)N1CCCC2(C1)CN(c1nncs1)CCO2.O=C(O)C(F)(F)F (stereo not drawn) |  | -90.31%
7 | N#Cc1cn(C2CC2)c(=O)n(Cc2cc(-c3cccs3)on2)c1=O |  | -130.2%
8 | COCC(=O)N1CCC2(CC1)CN(c1ncccn1)CCO2 |  | -22.4%
9 | CN1CCCC(c2ccnc(C(=O)NC3CC3)c2)C1 (stereo not drawn) |  | -4.506%
10 | NC(=O)COc1ccc(C2NC(=O)CN2Cc2ccc(Br)cc2)cc1 (stereo not drawn) | -15.28% | 
11 | Fc1ccc(-c2cnc(C3CCNCC3)cn2)cc1 |  | 58.37%
12 | CC[C@@H](CO)Nc1nccc(-c2c[nH]c3cc(C(=O)OC)ccc23)n1 |  | 72.65%
13 | Cc1csc2c(N3CCNC(C(=O)Nc4ccc(F)cc4)C3)ncnc12 (stereo not drawn) | 72.13% | 
14 | CN(C)C(=O)COC[C@]12COC[C@H]1CN(Cc1ccccc1)C2.O=C(O)C(F)(F)F |  | -79.79%
15 | O=C(O)C(F)(F)F.c1ccc(N2CCCC3(COCCN(c4nccs4)C3)C2)nc1 (stereo not drawn) | 23.77% | 
16 | CCCOCCCNc1nccc(-c2cn(C)nc2C)n1 | 60.81% | 
17 | O=C(CC1CC1)N1CCC2(CC1)CN(c1ncccn1)CCO2 | 61.77% | 
18 | Cc1ccc(CNCc2cccc3cn[nH]c23)c(OC2CCOC2)c1 (stereo not drawn) | -32.61% | 
19 | Cc1nn(C)c2nc(-c3ccccn3)nc(NCCC3CCCN3C)c12 (stereo not drawn) | -75.32% | 
20 | CC(=O)N1CCN(C(=O)c2cnc(OC(C)C)c(Cl)c2)CC1 |  | -3.997%
21 | CC(C)CCN1C[C@H]2C[C@H](C(=O)NCc3ccccc3)[C@@H](C1)O2.O=C(O)C(F)(F)F | 29.18% | 
22 | Fc1ccccc1C1NCCc2cc3c(cc21)OCCO3 (stereo not drawn) |  | 18.61%
23 | C[C@@H]1CN(C2CCN(Cc3nn(C)c4cccc(Cl)c34)CC2)C[C@H](C)O1 |  | 10.53%
24 | CC1(C)CC(N(Cc2ccncc2)Cc2cccnc2)CC(C)(C)N1.O=C(O)CC(O)(CC(=O)O)C(=O)O |  | 3.133%

Row | SMILES | Percent Effect (30 µM, 30.03 µM) | Percent Effect (30.3 µM, […])
25 | CN1CC(=O)N(c2cccnc2)CC12CCN(C(=O)c1cccn1C)C2.O=C(O)C(F)(F)F.O=C(O)C(F)(F)F (stereo not drawn) |  | -4.553%
26 | CNC(=O)CN1CC[C@H]2CN(C(=O)c3ccccc3C)C[C@H]2C1.O=C(O)C(F)(F)F |  | -31.13%
27 | Cl.Fc1ccccc1Cn1c(C2CCNCC2)cc2cccnc21 |  | 37.09%
28 | COCCN1CCC(CNC(=O)C2(c3ccccc3)CCC2)C1 (stereo not drawn) |  | -7.306%
29 | Cc1cnc(N2CCCC3(COCCN(c4nccs4)C3)C2)nc1 (stereo not drawn) |  | -22.75%
30 | COc1cc(OC)cc(C2NC(=O)CN2Cc2ccc(Br)cc2)c1 (stereo not drawn) | -25.05% | 
31 | CCCn1c(=O)n(CCC(=O)N(C)Cc2ccc(C)o2)c2ccccc21 | -21.38% | 
32 | Cc1ccc(N2Cc3nc(=O)n(C(C)C)n3C2=O)cc1 | -28.54% | 
33 | CC(C)CCN(C)Cc1nc2c(cnn2C)c(=O)[nH]1 |  | 0.4486%
34 | CC(C)CNC(=O)[C@H]1CCS(=O)(=O)[C@@H]2CN(CC(C)C)C[C@H]12.O=C(O)C(F)(F)F |  | -19.44%
35 | O=C(O)C(F)(F)F.O=C1COC2(CCN(Cc3cccs3)CC2)CN1c1ccsc1 | 3.746% | 
36 | O=C(Nc1cccnc1)[C@H]1C[C@@H]2CN(Cc3ccc(F)cc3)C[C@H]1O2 |  | -89.84%
37 | COc1cc(C(=O)N2CCCC(c3cc(C)[nH]n3)C2)cc(OC)c1C (stereo not drawn) |  | -7.766%
38 | COc1ccc(CN2CCc3nc4ccsc4c(=O)n3CC2)c(C)c1C |  | 7.671%
39 | CCOCC1CN(C(=O)Cc2ccccn2)Cc2cnn(C)c21.O=C(O)C(F)(F)F.O=C(O)C(F)(F)F (stereo not drawn) |  | -7.447%
40 | N#Cc1cccc(CN2CC[C@@H]3[C@@H]2CC(=O)N3Cc2cccnc2)c1.O=C(O)C(F)(F)F.O=C(O)C(F)(F)F | -2.932% | 
41 | Cc1cccc(CNCC2COC3(CCCC3)O2)c1C (stereo not drawn) | -15.5% | 
42 | Cc1cc(CN2CCC(c3nccn3C(C)C)CC2)ccc1F | -24.52% | 
43 | O=C(Nc1cccnc1)C1Cc2nc(-c3ccsc3)sc2N1CC1CC1.O=C(O)C(F)(F)F (stereo not drawn) |  | 60.89%
44 | Cc1cc(C(=O)N2CCN(c3nc4c(C(C)C)cccc4s3)CC2)no1 | -24.13% | 
45 | CCN(CC1CCOC1)C(=O)c1ccc(N2CCOCC2)c(F)c1 (stereo not drawn) |  | -9.543%
46 | CCOc1ccc([C@@H]2N[C@H](c3nccs3)Cc3ccsc32)cc1OC |  | 10.72%
47 | O=C(c1c(O)cc(F)cc1F)N1CCc2cnccc21 | -42.5% | 
48 | CC(C)(C)c1nc(CC(=O)NC2CCN(C3CC3)C2)cs1 (stereo not drawn) |  | 99.7%
